Measurements as given in PubChem BioAssay AID624116 (National Center for Advancing Translational Sciences (NCATS), 2012).
Results filed as inconclusive are left out. Calls of active or inactive are those of the source. The call rests on the fitted dose curve; in most records, active means well fitted activation curve with a large enough effect; inconclusive means small, poorly fitted or top-dose-only effect; inactive means no such curve, though single readings can be large or run the other way.

Experiment: qHTS Assay for Rab9 Promoter Activators: Hit Validation Using Renilla Luciferase Read-Out for Rab9
Conditions: Huh7 Rab9 promoter Renilla luciferase reporter, 24 h; series mostly up to 76.9 µM
Method in brief: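 Luciferase reporter read-out: promoter activation measured by luminescence after 10 min with detection reagent at room temperature. Cells were Huh7 with a stable promoter-luciferase construct, treated 24 h at 37 deg C.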

Potency, inactive:
COc1ccc(NC(=O)CSc2ccc([N+](=O)[O-])cc2)cc1S(=O)(=O)N1CCOCC1
N#C/C(=N\Nc1ccc(Cl)cc1)C(=N)N1CCCCC1
NC(=O)C1(NC(=O)[C@@H]2CC3(CC(c4cccc(NC(=O)[C@@H]5CCC(=O)N5)c4)=NO3)CN2C(=O)c2ccccc2)CC1 (stereo partly drawn)
Cc1ccc(NC(=O)c2c(O)c3ccccc3n(C)c2=O)nc1
CC1CCCN(S(=O)(=O)c2ccc(C(=O)Nc3nnc(-c4ccncc4)o3)cc2)C1 (stereo not drawn)
CCCC(C)NC(=O)c1ccc(OCc2ccc(Cl)cc2)c(OC)c1 (stereo not drawn)
Cc1ccc(NC(=O)Nc2cccc3ccccc23)cc1
CCOC(=O)CSc1nc2cc(C)ccc2cc1C#N
Brc1ccccc1-c1nnc(CSc2nnc3sc4ccccc4n23)o1
COCCNC(=O)CN1C(=O)NC(c2ccccc2)(c2ccccc2)C1=O
Cc1ccccc1NC(=O)Cc1nc(COC(=O)CC(C)c2ccccc2)cs1 (stereo not drawn)
COc1ccc(-c2cc(C(=O)Nc3ccccc3F)on2)cc1
Cc1cccc(NC(=O)CSc2nc3ccccc3o2)c1
COc1ccccc1CNC(=O)COc1ccc(C)cc1
Cc1csc(NC(=O)CSc2nnc(-c3ccncc3)o2)n1
CC(C)(C)C(=O)NC(=S)Nc1ccccc1F
CCOCC(=O)Nc1c(C(=O)Nc2ccc3c(c2)OCCO3)oc2ccccc12
CCCOP(=O)(c1ccc(N(C)C)cc1)C(O)c1cccnc1 (stereo not drawn)
